Active and inactive are the calls of the source.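 The calls were made as follows, unless noted: active = compound raises insulin release from rat beta cells at 5 mM glucose, no numeric limit stated; inactive = the rest.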
How the values were obtained:
[1] = stimulators of nuclear beta-catenin in C2C12, primary screen, imaging, WNT3A-conditioned medium, mouse C2C12, NPC library (AID 1117326; in the data active = nuclear beta-catenin stimulation mostly above about 4.2%, no sharp cut-off; inactive = mostly below about 10%; also: reference of the scale not given here); conditions: stronger effect = higher value
[2] = stimulators of insulin release from INS-1E, primary screen, cell-based, 5 mM glucose, NPC library (AID 1117329); conditions: rat INS-1E insulin secretion, at 10 µM, stronger effect = higher value; also: reference of the scale not given here
[3] = growth inhibition of GSK3B-pretreated HCT116 cells – cell-based, CellTiter-Glo, 0.2 to 20 µM (AID 1117336;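 active = compounds lowering colon cancer cell viability after pretreatment blocking the GSK3B kinase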); conditions: HCT116 viability after GSK3B inhibitor, at 20 µM, stronger effect = higher value
[4] = inhibition of endothelial tube formation, primary screen, imaging, VEGF stimulated, CD31 staining, tube area, NPC library (AID 1117340;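 active = compound that reduces growth-factor-driven endothelial tube area in a mixed cell culture, no cutoff stated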); conditions: VEGF-stimulated ADSC/ECFC co-culture, at 10 µM, stronger effect = higher value
[5] = glucagon-like peptide 1 release enhancers, primary assay, NCI-H716 cell line, NPC library (AID 1117341;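 active = compound raises GLP1 secretion from the human gut endocrine cells, with no numeric limit stated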; also: reference of the scale not given here); conditions: NCI-H716 cells, at 10 µM, stronger effect = higher value
[6] = HCT116 colon cancer cell growth inhibition, primary screen, CellTiter-Glo luminescence, NPC library (AID 1117342;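 active = compounds that lower survival of HCT116 colon cancer cells in the luminescence readout, no numeric limit stated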); conditions: at 20 µM (top of the series)
[7] = CellTiter-Glo luminescent readout of SW480 viability loss, NPC library primary (AID 1117343;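 active = compounds that lower viability of the colon cancer cells in the luminescence readout, with no numeric limit stated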); conditions: CellTiter-Glo luminescence; at 20 µM (top of the series)
[8] = decreased DLD-1 cellular survival, CellTiter-Glo luminescent readout, NPC compound collection, primary HTS (AID 1117346;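 active = compounds that lower survival of DLD-1 colon cancer cells in the luminescence readout, no cutoff given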); conditions: DLD-1 viability, CellTiter-Glo luminescence; at 20 µM (top of the series)

Row | Structure (SMILES) | nuclear beta-catenin stimulation ([1]; at 10 µM) | nuclear beta-catenin stimulation ([1]; stimulation, at 2 µM) | insulin secretion stimulation [2] | viability decrease [3] | tube area decrease [4] | GLP1 secretion stimulation [5] | inhibition of viability [6] | viability decrease (inhibition) [7] | viability decrease (inhibition) [8]
1 | CC(C)C(=O)Nc1cccc(C2CN3CCSC3=N2)c1 (stereo unspecified) | 1.5% (inactive) | 1.8% | -0.5% (inactive) | -30.9% (inactive) | -4.2% (inactive) | 5% (inactive) | 4.17% (inactive) | 13% (inactive) | -14.4% (inactive)
2 | CCOc1ccc(C(=O)OCCN(CC)CC)cc1 | -1% (inactive) | -1.4% | -0.6% (inactive) | 6.1% (inactive) | -2.2% (inactive) | 1.9% (inactive) | 43.8% (inactive) | 20.4% (inactive) | 8.4% (inactive)
3 | COc1ccc2nc(NC(=O)Nc3ccccc3)sc2c1 | 0.5% (inactive) | 0% | 1.3% (inactive) | 11.7% (inactive) | 2.4% (inactive) | -1.4% (inactive) | 43% (inactive) | -1.6% (inactive) | 24% (inactive)
4 | CC(CC1c2ccccc2CCc2ccccc21)CN(C)C (stereo unspecified) | -1% (inactive) | 0.4% | 29.8% (active) | 34.8% (inactive) | 9.8% (inactive) | -1.9% (inactive) | 44.4% (active) | 84.4% (active) | 87.7% (active)
5 | CO[C@@]1(NC(=O)CSC[C@@H](N)C(=O)O)C(=O)N2C(C(=O)O)=C(CSc3nnnn3C)CS[C@@H]21 | 0.6% (inactive) | -1.7% | 2.6% (inactive) | 4.5% (inactive) | -11.8% (inactive) | -0.5% (inactive) | -0.6% (inactive) | -15.3% (inactive) | 3.1% (inactive)
6 | CCS(=O)(=O)c1ccc(OC)c(C(=O)OC)c1 | -0.3% (inactive) | -1.7% | 0.9% (inactive) | -5.9% (inactive) | -10% (inactive) | 1% (inactive) | 7.3% (inactive) | -1.8% (inactive) | 8.8% (inactive)
7 | CC(=O)OC(C)OC(=O)C(C)c1ccc(-c2ccccc2)c(F)c1 (stereo unspecified) | 3.1% (inactive) | 0.3% | 0.5% (inactive) | -2.95% (inactive) | -36.8% (inactive) | -1.1% (inactive) | 8.9% (inactive) | 4.6% (inactive) | -3.05% (inactive)
8 | NS(=O)(=O)c1ccc(NC(=O)CCC(=O)O)cc1 | -0.1% (inactive) | -0.3% | -2.4% (inactive) | -9.65% (inactive) | -1.3% (inactive) | 0.1% (inactive) | -10.5% (inactive) | -26.6% (inactive) | -13.6% (inactive)
9 | Cc1onc(-c2c(F)cccc2Cl)c1C(=O)Cl | -0.1% (inactive) | 0.5% | 1.1% (inactive) | -3.1% (inactive) | -12.5% (inactive) | -1.4% (inactive) | 0.4% (inactive) | -2.6% (inactive) | 2.8% (inactive)
10 | C/C=C/C=N/NC(=O)c1ccncc1 | 0.2% (inactive) | 0.6% | -2.2% (inactive) | -6.2% (inactive) | 6% (inactive) | -0.1% (inactive) | 17% (inactive) | 27.7% (inactive) | -3.65% (inactive)
11 | O=C(CO)[C@@H](O)[C@H](O)[C@@H](O)CO | -1.8% (inactive) | -0.9% | 3% (inactive) | -1.5% (inactive) | -29.2% (inactive) | -2.6% (inactive) | 8.2% (inactive) | 4.9% (inactive) | 3.2% (inactive)
12 | O=C(CCOCCOCCOCCOCCC(=O)Nc1c(I)cc(I)c(C(=O)O)c1I)Nc1c(I)cc(I)c(C(=O)O)c1I | -0.1% (inactive) | -1.6% | 0.1% (inactive) | -4.7% (inactive) | -12% (inactive) | 0.3% (inactive) | -2.1% (inactive) | -14.8% (inactive) | -2.6% (inactive)
13 | C[C@@H](O)[C@H]1C(=O)N2C(C(=O)[O-])=C(SC3Cn4cnc[n+]4C3)[C@H](C)[C@H]12 (stereo partly specified) | -0.3% (inactive) | -2.1% | 6.4% (inactive) | -16.5% (inactive) | -9.3% (inactive) | 0.8% (inactive) | 15.4% (inactive) | -6.5% (inactive) | 5.3% (inactive)
14 | CC(=O)OC[C@H]1O[C@@H](OC(C)=O)[C@H](OC(C)=O)[C@@H]1OC(C)=O | -0.3% (inactive) | -1.5% | -1.25% (inactive) | -0.8% (inactive) | 9.6% (inactive) | -1.3% (inactive) | 12.6% (inactive) | 13.1% (inactive) | 4.4% (inactive)
